These results are taken from PubChem BioAssay (EPA / NIEHS).

The source made the active and inactive calls. How the source made its calls: active means hit-call score of the fitted dose curve at least 0.9, where 1 is the maximum; inactive means score below 0.9.

Assay [1] deals with Bile acid receptor (Homo sapiens) (UniProt Q96RI1). Kind of assay: ATG_IR1_CIS: Attagene CIS-FACTORIAL HepG2 Assay for human Nuclear Receptor Subfamily 1 Group H Member 4 (NR1H4), IR1 submotif (AID 2282946). The conditions noted are these: IR1 reporter transcription, actives raise or lower the signal. In short, it runs like this: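 HepG2 cells transiently transfected with multiplexed cis-element reporter units read endogenous transcription factor activity. After 24 h compound exposure, reporter mRNA was quantified by RT-PCR, fluorescent labelling, HpaI digestion and capillary electrophoresis; bidirectional fitting versus DMSO baseline.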
Bile acid receptor (Homo sapiens), sequence (Q96RI1 whole entry, looked up): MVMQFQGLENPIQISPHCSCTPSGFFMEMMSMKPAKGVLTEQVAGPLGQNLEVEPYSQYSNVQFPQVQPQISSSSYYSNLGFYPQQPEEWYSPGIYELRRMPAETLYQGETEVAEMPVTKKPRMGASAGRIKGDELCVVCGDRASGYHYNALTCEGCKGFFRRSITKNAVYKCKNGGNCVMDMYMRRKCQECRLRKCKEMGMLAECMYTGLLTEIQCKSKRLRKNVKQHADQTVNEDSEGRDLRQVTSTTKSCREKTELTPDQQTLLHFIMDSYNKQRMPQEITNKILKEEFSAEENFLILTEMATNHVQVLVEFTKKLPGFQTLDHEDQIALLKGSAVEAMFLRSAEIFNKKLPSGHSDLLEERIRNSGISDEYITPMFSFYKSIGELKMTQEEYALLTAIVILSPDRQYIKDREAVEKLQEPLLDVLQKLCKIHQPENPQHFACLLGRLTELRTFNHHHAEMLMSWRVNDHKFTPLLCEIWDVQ

Assay [2] in a line: ATG_GRE_CIS: Attagene CIS-FACTORIAL HepG2 Assay for human Glucocorticoid Response Elements (GRE) (AID 2282947). The following applies: HepG2 GRE cis-reporter, Attagene multiplex mRNA; actives raise or lower the signal. In short, it runs like this: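 Reporter transcripts read by RT-PCR with capillary electrophoresis fluorescence after a 24 h chemical exposure of HepG2 cells transiently transfected with multiple cis-element reporter units. Gain or loss fitted against DMSO.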

The nature of assay [3]: ATG_ISRE_CIS: Attagene CIS-FACTORIAL HepG2 Assay for human Interferon Regulatory Factor 1 (IRF1) binding to an Interferon-Stimulated Response Element (ISRE) (AID 2282948). The following applies: HepG2 ISRE cis-reporter (Attagene), mRNA transcription readout; actives raise or lower the signal. Summed up: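 Multiplexed mRNA reporter readout in human liver HepG2 cells: cis-element-driven reporters transfected, compound added for 24 h, transcripts amplified, fluorescently labelled and sized by capillary electrophoresis; curve fitting bidirectional against DMSO.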

Assay [4] in a line: ATG_M_32_CIS: Attagene CIS-FACTORIAL HepG2 Assay for M32 Transcription Factor (Internal Marker) (AID 2282949).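 Further: background control marker of the multiplexed CIS panel rather than a real target.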 The following applies: HepG2 Attagene cis-factorial M32 reporter, mRNA; actives raise or lower the signal. Summed up:
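HepG2 human liver cells transiently transfected with cis-promoter-driven multiple reporter transcription units, dosed 24 h. Reporter mRNA quantified by RT-PCR, FAM-labelled primer extension, HpaI digest and capillary electrophoresis; bidirectional fit versus DMSO baseline.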

Assay [5] in a line: ATG_M_06_CIS: Attagene CIS-FACTORIAL HepG2 Assay for M06 Transcription Factor (Internal Marker) (AID 2282950). The conditions noted are these: HepG2 Attagene CIS-FACTORIAL M06 internal marker reporter; actives raise or lower the signal. In short, it runs like this:
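One of many multiplexed endpoints: HepG2 reporter mRNA after 24 h dosing, detected by RT-PCR and capillary electrophoresis fluorescence; gain or loss of signal analysed against DMSO.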

For assay [6], the target named is Hypoxia-inducible factor 1-alpha (Homo sapiens) (UniProt Q16665). The assay can be described thus: ATG_HIF1a_CIS: Attagene CIS-FACTORIAL HepG2 Assay for human Hypoxia Inducible Factor 1 (HIF1A) (AID 2282951). The following applies: HepG2 Attagene cis-factorial HIF1a reporter transcription; actives raise or lower the signal. Summed up: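 Cis-element reporter constructs were transiently transfected into HepG2 cells, which were treated for 24 h; reporter RNA was reverse-transcribed, amplified, labelled and resolved by capillary electrophoresis.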
Hypoxia-inducible factor 1-alpha (Homo sapiens), sequence (Q16665 whole entry, looked up): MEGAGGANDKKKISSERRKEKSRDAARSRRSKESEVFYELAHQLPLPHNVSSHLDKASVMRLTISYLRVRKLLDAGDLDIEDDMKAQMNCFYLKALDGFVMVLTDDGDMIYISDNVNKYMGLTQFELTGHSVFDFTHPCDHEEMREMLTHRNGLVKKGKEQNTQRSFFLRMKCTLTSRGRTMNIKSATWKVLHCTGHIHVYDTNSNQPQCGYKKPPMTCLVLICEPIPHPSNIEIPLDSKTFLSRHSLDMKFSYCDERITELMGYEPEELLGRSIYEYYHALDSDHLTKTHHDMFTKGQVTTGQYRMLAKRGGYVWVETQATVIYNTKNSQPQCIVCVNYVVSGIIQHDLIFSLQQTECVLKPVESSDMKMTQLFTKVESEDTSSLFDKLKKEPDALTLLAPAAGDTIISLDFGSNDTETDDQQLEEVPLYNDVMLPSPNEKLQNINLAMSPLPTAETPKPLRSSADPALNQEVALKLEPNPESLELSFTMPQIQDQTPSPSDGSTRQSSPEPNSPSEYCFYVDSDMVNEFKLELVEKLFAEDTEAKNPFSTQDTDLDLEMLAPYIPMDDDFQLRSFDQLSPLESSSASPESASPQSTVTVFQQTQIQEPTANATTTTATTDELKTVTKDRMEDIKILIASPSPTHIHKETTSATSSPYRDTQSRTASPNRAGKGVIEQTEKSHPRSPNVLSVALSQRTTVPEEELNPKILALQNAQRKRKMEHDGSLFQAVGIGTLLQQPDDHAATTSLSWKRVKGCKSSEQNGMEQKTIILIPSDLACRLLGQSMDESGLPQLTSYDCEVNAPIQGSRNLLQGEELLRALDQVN

In assay [7] the target is Heat shock factor protein 1 (Homo sapiens) (UniProt Q00613). The assay can be described thus: ATG_HSE_CIS: Attagene CIS-FACTORIAL HepG2 Assay for human Heat Shock Transcription Factor 1 (HSE) (AID 2282953). The conditions noted are these: HepG2 HSE cis-reporter, Attagene RNA transcription; actives raise or lower the signal. In short, it runs like this: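 Using HepG2 with transfected cis-driven reporter constructs, compound effects on endogenous factor activity are scored as reporter mRNA change at 24 h. Detection: RT-PCR, HpaI digestion, capillary electrophoresis; bidirectional fitting to DMSO.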
Heat shock factor protein 1 (Homo sapiens), sequence (Q00613 whole entry, looked up): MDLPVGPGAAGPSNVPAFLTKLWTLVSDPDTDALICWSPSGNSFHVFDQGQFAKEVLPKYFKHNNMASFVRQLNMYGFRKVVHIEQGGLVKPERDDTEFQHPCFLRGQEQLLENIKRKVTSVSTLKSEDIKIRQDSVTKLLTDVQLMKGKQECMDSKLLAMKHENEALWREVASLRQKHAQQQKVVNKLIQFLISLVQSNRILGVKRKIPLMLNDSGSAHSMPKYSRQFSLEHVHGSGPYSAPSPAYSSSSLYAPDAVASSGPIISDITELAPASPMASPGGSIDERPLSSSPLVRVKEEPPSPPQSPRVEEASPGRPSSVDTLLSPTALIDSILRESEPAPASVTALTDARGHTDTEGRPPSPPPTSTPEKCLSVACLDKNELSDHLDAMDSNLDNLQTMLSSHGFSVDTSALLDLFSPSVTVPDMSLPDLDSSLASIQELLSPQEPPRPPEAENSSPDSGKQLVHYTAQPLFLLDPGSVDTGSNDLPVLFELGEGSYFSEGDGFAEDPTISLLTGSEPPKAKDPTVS

Assay [8] is described as follows: ATG_MRE_CIS: Attagene CIS-FACTORIAL HepG2 Assay for human Metal Responsive Element (MRE) (AID 2282954). The following applies: HepG2 MRE cis-reporter transcription, Attagene multiplex; actives raise or lower the signal. In short, it runs like this:
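Endogenous MRE-dependent transcription read as reporter mRNA in transiently transfected human HepG2 cells at 24 h. RNA reverse-transcribed, PCR-amplified, labelled and resolved by capillary electrophoresis; gain or loss relative to DMSO.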

Assay [9] in a line: ATG_PBREM_CIS: Attagene CIS-FACTORIAL HepG2 Assay for human Phenobarbital-responsive Enhancer Module (PBREM) (AID 2282955). The conditions noted are these: HepG2 PBREM cis-reporter, Attagene multiplexed transcription; actives raise or lower the signal. Summed up:
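Multiplexed cis-reporter readout in human hepatoma HepG2 cells; PBREM-regulated transcript quantified after 24 h exposure by fluorescent RT-PCR fragment analysis. Signal changes up or down fitted relative to DMSO.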

In assay [10] the target is Paired box protein Pax-6 (Homo sapiens) (UniProt P26367). Kind of assay: ATG_Pax6_CIS: Attagene CIS-FACTORIAL HepG2 Assay for human Paired Box 6 (PAX6) (AID 2282956). The conditions noted are these: HepG2 CIS-FACTORIAL PAX6 reporter transcription, RNA readout; actives raise or lower the signal. In short, it runs like this: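 Fluorescent RT-PCR products separated by capillary electrophoresis report PAX6-linked promoter mRNA in HepG2 cells 24 h post-dose. Curves fitted bidirectionally, DMSO as negative control.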
Paired box protein Pax-6 (Homo sapiens), sequence (P26367 whole entry, looked up): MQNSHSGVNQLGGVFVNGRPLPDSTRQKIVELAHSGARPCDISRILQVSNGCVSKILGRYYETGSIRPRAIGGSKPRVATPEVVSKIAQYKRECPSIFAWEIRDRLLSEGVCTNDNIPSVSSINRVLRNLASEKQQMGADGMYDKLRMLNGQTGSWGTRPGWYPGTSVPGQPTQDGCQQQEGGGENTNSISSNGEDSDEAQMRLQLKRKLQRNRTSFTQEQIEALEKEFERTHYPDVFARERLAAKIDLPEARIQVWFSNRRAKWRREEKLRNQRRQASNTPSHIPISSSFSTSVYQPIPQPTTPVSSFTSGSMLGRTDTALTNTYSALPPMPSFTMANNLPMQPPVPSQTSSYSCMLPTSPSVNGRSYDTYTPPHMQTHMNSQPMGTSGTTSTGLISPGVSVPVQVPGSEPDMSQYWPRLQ

The nature of assay [11]: ATG_PXRE_CIS: Attagene CIS-FACTORIAL HepG2 Assay for human Pregnane X Receptor Element (PXRE) (AID 2282957). The following applies: HepG2 Attagene CIS-FACTORIAL PXRE reporter, mRNA; actives raise or lower the signal. In short, it runs like this:
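Reporter transcripts under endogenous PXR-responsive cis-regulation quantified from total RNA of transfected HepG2 cells 24 h post-dosing, via RT-PCR with fluorescent primer extension and capillary electrophoresis. Gain or loss of signal fitted against DMSO baseline.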

A short description of assay [12]: ATG_PPRE_CIS: Attagene CIS-FACTORIAL HepG2 Assay for human Peroxisome Proliferator-activated Response Element (PPRE) (AID 2282958). The following applies: HepG2 PPRE cis-element reporter, Attagene transcription factor profiling; actives raise or lower the signal. Summed up: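 DMSO served as negative control and baseline for bidirectional curve fitting. Signal came from PPRE-regulated reporter mRNA in HepG2 cells, measured 24 h post-dosing by RT-PCR, 6-FAM primer extension and capillary electrophoresis.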

Assay [13] in a line: ATG_RORE_CIS: Attagene CIS-FACTORIAL HepG2 Assay for human RAR-related Orphan Receptor Element (RORE) (AID 2282959). The conditions noted are these: HepG2 Attagene cis-factorial RORE reporter, mRNA; actives raise or lower the signal. In short, it runs like this:
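Transfect HepG2 with MRTUs; treat 24 h; extract RNA; RT with oligo(dT); PCR with reporter-specific primers; 6-FAM primer extension; HpaI digest 2 h at 37 C; capillary electrophoresis. Fit vs DMSO, bidirectional.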

Assay [14] can be described thus: ATG_Sox_CIS: Attagene CIS-FACTORIAL HepG2 Assay for human SRY-box transcription factor (SOX) (AID 2282960). The conditions noted are these: HepG2 Attagene cis-factorial SOX reporter, mRNA; actives raise or lower the signal. In short, it runs like this:
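Fluorescence-labelled cDNA fragments from reporter transcripts, sized by CE, give the signal. Cells: HepG2, transiently transfected with cis-regulated reporter units. Exposure 24 h; DMSO negative control; bidirectional curve fitting.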

Assay [15] deals with Transcription factor Sp1 (Homo sapiens) (UniProt P08047). The assay can be described thus: ATG_Sp1_CIS: Attagene CIS-FACTORIAL HepG2 Assay for human Specificity Protein 1 (Sp1) (AID 2282961). The conditions noted are these: HepG2 Sp1 cis-reporter transcription, actives raise or lower the signal. Summed up: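 Chemicals are dosed onto HepG2 cells transfected with multiple cis-promoter reporter constructs, and after 24 h reporter RNA is reverse-transcribed, PCR-amplified and resolved by capillary electrophoresis for fluorescence quantitation; activity is scored up or down against DMSO.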
Transcription factor Sp1 (Homo sapiens), sequence (P08047 whole entry, looked up): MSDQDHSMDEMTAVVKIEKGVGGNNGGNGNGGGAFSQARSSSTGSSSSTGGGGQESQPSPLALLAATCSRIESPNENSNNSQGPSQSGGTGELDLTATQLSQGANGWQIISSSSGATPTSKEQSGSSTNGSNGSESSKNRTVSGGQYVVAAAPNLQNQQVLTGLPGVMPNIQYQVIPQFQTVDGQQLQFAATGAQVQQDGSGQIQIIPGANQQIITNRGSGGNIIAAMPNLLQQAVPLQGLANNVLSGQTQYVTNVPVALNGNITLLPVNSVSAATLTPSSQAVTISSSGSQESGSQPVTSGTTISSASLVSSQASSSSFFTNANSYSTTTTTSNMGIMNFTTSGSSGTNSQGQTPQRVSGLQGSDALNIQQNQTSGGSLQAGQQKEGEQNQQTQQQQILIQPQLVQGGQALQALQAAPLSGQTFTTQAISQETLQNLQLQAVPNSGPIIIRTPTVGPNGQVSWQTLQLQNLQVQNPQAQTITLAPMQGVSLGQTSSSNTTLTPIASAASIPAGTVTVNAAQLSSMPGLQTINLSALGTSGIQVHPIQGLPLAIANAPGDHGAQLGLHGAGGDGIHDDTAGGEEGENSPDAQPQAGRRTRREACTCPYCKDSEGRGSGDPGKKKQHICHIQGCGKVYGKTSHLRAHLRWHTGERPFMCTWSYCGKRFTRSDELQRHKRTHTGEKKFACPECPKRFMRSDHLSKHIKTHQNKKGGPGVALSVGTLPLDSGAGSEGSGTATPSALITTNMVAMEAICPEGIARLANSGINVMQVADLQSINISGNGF

The nature of assay [16]: ATG_SREBP_CIS: Attagene CIS-FACTORIAL HepG2 Assay for human Sterol Regulatory Element Binding (SREBP) (AID 2282962). The following applies: HepG2 Attagene cis-factorial SREBP reporter, mRNA; actives raise or lower the signal. In short, it runs like this:
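Endogenous factor activity is measured in HepG2 through multiplexed reporter units under cis-element control. Following a 24 h incubation, reporter transcripts are reverse-transcribed, PCR-amplified and sized by capillary electrophoresis; activity is fitted in both directions relative to DMSO.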

The target in assay [17] is Signal transducer and activator of transcription 3 (Homo sapiens) (UniProt P40763). Kind of assay: ATG_STAT3_CIS: Attagene CIS-FACTORIAL HepG2 Assay for human Signal Transducer and Activator of Transcription 3 (STAT3) (AID 2282963). The conditions noted are these: HepG2, Attagene cis-factorial STAT3 reporter transcription; actives raise or lower the signal. In short, it runs like this:
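Readout is reporter transcript quantified by RT-PCR and capillary electrophoresis, with 6-FAM primer extension and HpaI digestion. Total RNA is taken 24 h after dosing transiently transfected HepG2 carrying cis-regulated reporter units. Bidirectional fit against DMSO.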

The nature of assay [18]: ATG_TA_CIS: Attagene CIS-FACTORIAL HepG2 Assay for human TA Basal Promoter (AID 2282964). The conditions noted are these: HepG2 Attagene CIS-factorial TA basal promoter reporter; actives raise or lower the signal. In short, it runs like this:
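Transient MRTU transfection of HepG2 preceded 24 h compound exposure. Reporter mRNA levels were then read by RT-PCR with capillary electrophoresis, and this background-control endpoint was fitted bidirectionally to DMSO.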

A short description of assay [19]: ATG_TCF_b_cat_CIS: Attagene CIS-FACTORIAL HepG2 Assay for human T-Cell-Factor with beta-catenin (TCF/b-cat) (AID 2282965). The following applies: HepG2 TCF/beta-catenin cis-reporter transcription, actives raise or lower the signal. Summed up: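 Endogenous transcription factor activity is captured through cis-promoter reporter constructs transiently introduced into human HepG2 liver cells. Induced reporter mRNA is measured after 24 h and fitted bidirectionally relative to DMSO.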

Assay [20] concerns the target Hepatocyte nuclear factor 6 (Homo sapiens) (UniProt Q9UBC0). Kind of assay: ATG_HNF6_CIS: Attagene CIS-FACTORIAL HepG2 Assay for human Hepatocyte Nuclear Factor 6 (HNF6) (AID 2282952). The following applies: HepG2 Attagene cis-factorial HNF6 reporter transcription; actives raise or lower the signal. In short, it runs like this:
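Endogenous factor activity read in transiently transfected HepG2 via promoter-regulated reporter transcripts. RNA harvested 24 h post-dosing, reverse-transcribed, PCR-amplified, FAM-labelled, HpaI-digested and resolved by capillary electrophoresis; fitted in both directions against DMSO.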

Hepatocyte nuclear factor 6 (Homo sapiens), sequence (Q9UBC0 whole entry, looked up): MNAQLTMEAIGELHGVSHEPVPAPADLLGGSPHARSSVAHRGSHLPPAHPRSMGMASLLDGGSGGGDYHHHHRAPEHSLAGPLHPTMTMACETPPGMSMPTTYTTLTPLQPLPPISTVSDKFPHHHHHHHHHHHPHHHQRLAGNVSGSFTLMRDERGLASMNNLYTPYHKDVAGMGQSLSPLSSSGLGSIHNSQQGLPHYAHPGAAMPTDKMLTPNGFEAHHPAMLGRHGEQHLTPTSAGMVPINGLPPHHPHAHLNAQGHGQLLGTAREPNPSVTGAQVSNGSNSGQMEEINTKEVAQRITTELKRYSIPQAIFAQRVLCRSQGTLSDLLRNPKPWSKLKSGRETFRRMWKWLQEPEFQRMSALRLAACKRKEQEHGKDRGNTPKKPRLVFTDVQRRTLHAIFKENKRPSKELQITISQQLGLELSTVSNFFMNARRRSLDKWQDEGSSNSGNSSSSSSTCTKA
Signal transducer and activator of transcription 3 (Homo sapiens), sequence (P40763 whole entry, looked up): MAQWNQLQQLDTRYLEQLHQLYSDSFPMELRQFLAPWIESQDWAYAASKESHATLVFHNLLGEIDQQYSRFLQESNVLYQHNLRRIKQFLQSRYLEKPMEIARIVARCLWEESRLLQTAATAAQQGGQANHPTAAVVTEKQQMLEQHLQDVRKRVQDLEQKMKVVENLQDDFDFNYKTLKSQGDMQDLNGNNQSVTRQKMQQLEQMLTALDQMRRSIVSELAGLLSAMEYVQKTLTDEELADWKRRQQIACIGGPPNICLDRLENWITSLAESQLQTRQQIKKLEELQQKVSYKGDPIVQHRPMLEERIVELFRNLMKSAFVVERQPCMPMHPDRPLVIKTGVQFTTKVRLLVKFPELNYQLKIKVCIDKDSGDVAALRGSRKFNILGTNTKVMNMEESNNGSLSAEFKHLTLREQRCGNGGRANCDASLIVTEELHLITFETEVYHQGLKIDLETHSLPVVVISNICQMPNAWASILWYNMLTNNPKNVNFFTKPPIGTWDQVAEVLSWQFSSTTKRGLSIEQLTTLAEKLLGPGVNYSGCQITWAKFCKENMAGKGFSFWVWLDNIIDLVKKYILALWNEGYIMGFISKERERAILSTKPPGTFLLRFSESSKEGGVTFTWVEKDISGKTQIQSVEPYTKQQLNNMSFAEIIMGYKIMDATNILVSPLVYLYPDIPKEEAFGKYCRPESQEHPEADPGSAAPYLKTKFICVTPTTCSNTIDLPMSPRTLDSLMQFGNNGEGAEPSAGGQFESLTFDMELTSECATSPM

What is called AC50 is the concentration at which the activity in the assay is half-maximal. For `CCC(C)c1cc([N+](=O)[O-])cc([N+](=O)[O-])c1OC(=O)OC(C)C` (stereo unspecified), the half-maximal activity concentration (AC50) was 27.4 µM (active) in assay [1]; 24.3 µM (active) in assay [3]; 49.2 µM (active) in assay [4]; 26.6 µM (active) in assay [7]; 34.8 µM (active) in assay [8]; 25.9 µM (active) in assay [10]. The half-maximal activity concentration (AC50) in assay [11] is 0.731 µM (active); in [14], 25.3 µM (active); in assay [16] it was 25.1 µM (active); in assay [17], 100 µM (active). Also, the result in assay [2], in assay [5], in assay [6], in assay [9], in assay [12] and in [13] was inactive. Moreover, the result in [15], in assay [18] and in [19] was inactive.
Take `CCCCC(CC)COC(=O)c1ccc(O)cc1` (stereo unspecified): the call in assay [1], in [2], in assay [3], in assay [4], in assay [6] and in assay [20] was inactive. For the same compound, the compound was classed as inactive in assay [7], in [8], in assay [10], in assay [13], in assay [14] and in [15]. Moreover, the compound was classed as inactive in assay [16], in assay [18] and in assay [19]. In assay [11], the AC50 was 11.1 µM (active).
Take `CCCN(CCC)S(=O)(=O)c1ccc(C(=O)O)cc1`: the call in [1], in assay [2], in assay [3], in assay [4], in assay [5] and in assay [20] was inactive. The call in assay [7], in [8], in [10], in assay [12], in assay [13] and in assay [14] was inactive. In addition, the compound was called inactive in assay [15], in assay [16], in [17], in [18] and in [19]. For the same compound, the AC50 in [11] is 27.3 µM (active).
Consider `CCCCN(CCCC)C(=O)N(CCCC)CCCC`, for which the AC50 is 24.5 µM (active) in assay [1]; 48.3 µM (active) in assay [2]; 54.8 µM (active) in assay [6]; 53.7 µM (active) in [20]; 52.2 µM (active) in [7]; 8.86 µM (active) in assay [8]. Further, the half-maximal activity concentration (AC50) was 58.9 µM (active) in assay [9]; 37.2 µM (active) in assay [10]; 0.753 µM (active) in [11]; 61 µM (active) in [12]; 46.8 µM (active) in assay [15]; 54.6 µM (active) in [16]. Further, the values for the concentration at half-maximal activity (AC50) in assay [18] and in assay [19] were 25.5 µM (active) and 60.6 µM (active), respectively. Also, the compound was called inactive in [3], in assay [4], in assay [13] and in assay [17].
